# Screening results: PubChem, National Center for Advancing Translational Sciences (NCATS)
# ALDH1A1 inh: ALDH1A1 (human) enzyme inhibition. Purified ALDH1A1, NADH fluorescence, propionaldehyde substrate. Potency, µM (top dose mostly 75.3 µM), inactives show top-dose activity, negative = inhibition, hits mostly inhibitors. hit rate 7.3% among 220,000. P00352;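 also: potency is read from the fitted curve at half-maximal effect; plate controls were no enzyme wells and a reference inhibitor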
# Target sequence (P00352 whole entry, looked up): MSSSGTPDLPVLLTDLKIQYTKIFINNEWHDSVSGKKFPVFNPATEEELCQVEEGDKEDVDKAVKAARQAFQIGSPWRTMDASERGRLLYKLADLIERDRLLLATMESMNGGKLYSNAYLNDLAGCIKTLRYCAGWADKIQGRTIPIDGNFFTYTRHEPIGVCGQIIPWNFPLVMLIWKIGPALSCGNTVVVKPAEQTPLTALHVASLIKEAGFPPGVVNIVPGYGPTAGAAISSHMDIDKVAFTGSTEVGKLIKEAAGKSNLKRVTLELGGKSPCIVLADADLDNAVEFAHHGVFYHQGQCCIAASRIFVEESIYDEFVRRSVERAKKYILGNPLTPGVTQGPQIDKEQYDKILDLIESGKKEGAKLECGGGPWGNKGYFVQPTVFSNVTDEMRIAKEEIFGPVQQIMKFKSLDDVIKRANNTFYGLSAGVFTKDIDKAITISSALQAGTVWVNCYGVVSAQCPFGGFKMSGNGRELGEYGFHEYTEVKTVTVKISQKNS
# PNC assembly inh: inhibitors of perinucleolar compartment assembly; hit rate 3.1% among 140,000; PC3M PTB-GFP, PNC prevalence imaging, 16 h; active compounds read low; activity change (PNC), negative = inhibition, % at 10 µM; AID 2417;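 active = readout at or below -70, meaning at least 70% loss of cells showing the perinucleolar compartment, a nuclear body marking cancer cells; inconclusive = readout between -30 and a set limit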;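 also: plate controls were DMSO wells for no effect and camptothecin positive control wells for full effect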
#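 Read-out is percentage of cells bearing a perinucleolar compartment, from automated 20x imaging of fixed, Hoechst-stained PC3M PTB-GFP cells. Cells were seeded 4 h, then exposed 16 h to compound (23 nl of library stock) in duplicate plates.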
# HPGD inh: inhibitors of human 15-hydroxyprostaglandin dehydrogenase (HPGD); purified HPGD, NADH fluorescence kinetic, PGE2 substrate; Potency, µM, without a hit: at the top dose activity change, negative = inhibition, actives largely listed as inhibitors; hit rate 4.3% among 150,000; AID 894; P15428; also: potency is read from the fitted curve at half-maximal effect
# Target sequence (P15428 whole entry, looked up): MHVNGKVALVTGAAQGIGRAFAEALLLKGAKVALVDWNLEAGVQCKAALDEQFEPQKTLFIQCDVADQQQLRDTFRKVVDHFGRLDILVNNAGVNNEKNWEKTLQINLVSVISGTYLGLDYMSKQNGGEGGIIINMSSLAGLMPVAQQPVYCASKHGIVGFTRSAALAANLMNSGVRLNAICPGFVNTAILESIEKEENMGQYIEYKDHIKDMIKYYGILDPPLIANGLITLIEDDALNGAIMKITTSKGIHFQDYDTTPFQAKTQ
#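 20 nM HPGD preincubated 15 min at room temperature with compound in 50 mM Tris-HCl pH 8, 0.01% Tween 20. Started with 1 mM NAD+ and 30 uM prostaglandin E2; NADH fluorescence (360/450 nm) read 5 times over 30-s intervals, last minus first.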
# Lamin A splicing: modulators of lamin A splicing | Potency, µM (doses to about 46.1 µM), inactives show at the highest dose ratio change, negative = inhibition, actives largely listed as inhibitors | hit rate 0.01% among 200,000 | HeLa LMNA splicing GFP/RFP minigene ratio, 48 h; active = well fitted inhibition curve with a large enough effect in the signal ratio, with a control signal flat, not every such curve was filed as active; inconclusive = small, poorly fitted or top-dose-only effect, or effect the other way, or a change in a side signal; the % refers to the signal ratio; also: potency is read from the fitted curve at half-maximal effect
#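 Read-out is the ratio of GFP to DsRed2 object intensity, acquired by 488 nm laser-scanning cytometry on HeLa lamin A-EGFP minigene reporter cells. Compound incubation 48 hrs at 37 °C in Opti-MEM with 2% FBS; DMSO 0.5% final.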
# KinaseGlo FLuc: counter-screen: inhibitors of Kinase-Glo firefly luciferase. Kinase-Glo luciferase, ATP luminescence, 8 min. hit rate 0.28% among 200,000. Potency, µM (doses to about 38.3 µM), inactives show top-dose activity change, negative = inhibition, hits mostly inhibitors. Q27757; active = well fitted inhibition curve with a large enough effect; inconclusive = small, poorly fitted or top-dose-only effect; also: potency is read from the fitted curve at half-maximal effect; nearly all actives have a fitted effect of over 60% in size
#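 Compounds were added to a substrate mix at pH 7.2 (50 mM imidazole, 10 uM ATP, within the enzyme's linear range), followed by Kinase-Glo detection reagent; luminescence was measured after 8 minutes at ambient temperature.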
# * hit, by the source's call; ? = inconclusive; / = no result shown; [ ] = dose if it differs, or a comment. A selection: hits, their analogues and other compounds. The true share with any hit is near 10%. Unless noted, calls follow the shape of the dose curve; as a rule, active = well fitted inhibition curve with a large enough effect (not every such curve was filed as active); inconclusive = small, poorly fitted or top-dose-only effect, or another doubt; inactive = no such curve, though single readings can be large or run the other way. Unless noted, % is scaled to controls: 0 for no effect and ±100 for the full control effect.
SMILES,ALDH1A1 inh,PNC assembly inh,HPGD inh,Lamin A splicing,KinaseGlo FLuc
CCOC(=O)c1ccc(NC(=O)c2c(NC(=O)CCC(=O)O)sc3c2CCCCC3)cc1,15.8µM*,/,/,/,-1.7%
N#C/C(=C\c1ccc(OCc2ccc(C(=O)O)cc2)cc1)C(=O)N1CCOCC1,-1.7%,?,14.1µM*,-0.2%,3.6%
CC1(C)C[C@](C)(C(=O)c2ccccc2)C=C1c1ccccc1,4.9%,/,-7.0%,/,1.2%
Cc1cc(C)nc(SCc2ccc(C(=O)N/N=C3\CC(C)CC(C)(C)C3)cc2)n1 (stereo not given),7.94µM*,-4.4,/,-8.9%,/
COc1ccc(COC(=O)c2ccc(N3CCCC3=O)cc2)cc1F,-7.5%,-22.5,14.1µM*,?,-2.4%
CCc1cc(SC#N)cc(CC)c1NC(=O)CCl,14.1µM*,-16.2,?,?,-1.9%
CCCc1nn2c(=O)cc(COC(=O)c3cccc(NC(=O)COc4ccc(F)cc4)c3)nc2s1,/,/,/,-4.5%[46 µM],/
O=c1c2ccccc2oc2nc(-c3ccco3)n(CCc3ccccc3)c(=O)c12,3.0%,-100.0*,2.7%,3.9%,-5.4%
O=[N+]([O-])c1ccccc1/C=N/Nc1nnc(-c2ccccc2)c(-c2ccccc2)n1,0.282µM*,-4.9,0.0%,-6.1%,3.1%
COC(=O)C(CC(=O)c1ccc(Cl)cc1)c1ccc(C)cc1 (stereo not given),-3.6%,-100.0*,-10.4%,-8.1%,2.0%
CCOC(=O)C1CCN(C(=O)CSc2n[nH]c(-c3ccc(OC)cc3)n2)CC1,/,/,/,13.4%[46 µM],/
O=c1c2ccccc2oc2nc(-c3ccco3)n(-c3ccccc3)c(=O)c12,-12.0%,2.0,30.2%,?,-0.4%
N[C@H](CS)C(=O)O,-10.5%,/,/,/,/
O=C1C(=O)N(Cc2cccc([N+](=O)[O-])c2)c2ccccc21,0.0501µM*,155.1,?,4.3%,0.0%
Cc1ccc(S(=O)(=O)N/N=C/c2cc([N+](=O)[O-])ccc2O)cc1[N+](=O)[O-],12.6µM*,/,/,?,-0.6%
Cc1ccc(S(=O)(=O)NCCCCCC(=O)Nc2ccccn2)cc1,22.4µM*,16.1,-3.5%,-11.9%,-2.2%
CC(C)OC(=O)c1cccc(C(=O)OCc2ccco2)n1,8.91µM*,-9.9,-7.4%,?,-10.2%
CCOc1ccc(NC(=O)CSc2nnc(C3CC3)n2C)cc1,5.6%,/,/,/,0.5%
Nc1nnc(SCC(=O)Nc2sc3c(c2C(=O)c2ccccc2)CCCC3)s1,12.6µM*,31.2,-19.8%,?,-0.3%
CC1=C(c2ccc(F)cc2)S(=O)(=O)N=C1N1CCC(C(=O)NCCc2ccco2)CC1,/,/,/,0.4%[46 µM],/
O=c1c(-c2ccc(F)cc2)nc2cncnc2n1C1CC1,-22.8%,/,-17.8%,/,-2.7%
C[C@H](O)CON1C(=O)c2ccccc2C1=O,-4.7%,/,-3.3%,/,-0.2%
CNC(=S)Nc1ccc(OC)c(OC)c1,9.7%,-8.8,-3.2%,-5.2%,2.4%
C=CCS/C(N)=N\N=C\c1cc(Br)cc([N+](=O)[O-])c1O,7.08µM*,/,/,/,/
CCC(C)[C@@H](NC(=O)OC(C)(C)C)c1nnc(S(=O)(=O)Cc2cccc(C)c2)o1 (stereo not given in full),-3.9%,6.1,14.1µM*,?,-4.7%
SMILES,ALDH1A1 inh,PNC assembly inh,HPGD inh,Lamin A splicing,KinaseGlo FLuc
COCCNC(=O)COC(=O)C1=Cc2ccccc2OC1,?,/,/,?,1.1%
NC(=S)Cc1nc(-c2ccccc2)cs1,3.16µM*,-15.1,-17.1%,?,-4.8%
Nc1nc(SCC(=O)NCc2ccccc2)n[nH]1,3.4%,19.0,-15.9%,?,0.5%
COc1ccc(N2C(=O)CC(NC3CC3)C2=O)cc1 (stereo not given),-11.6%,0.9,-5.8%,-11.1%,3.3%
CNS(=O)(=O)c1cn(CC(=O)Nc2cccc(OC)c2)cc1S(=O)(=O)NC,/,/,/,-7.0%[46 µM],/
CCCc1nn2c(=O)cc(COC(=O)c3ccccc3NC(=O)c3ccc(OCC)cc3)nc2s1,/,/,/,6.3%[46 µM],/
CN(C)Cc1nsc(N(C)C)n1,-6.4%[13.5 µM],/,0.7%,/,-1.5%[7.66 µM]
C[C@@H]1C[C@H](OC(=O)[C@@H](O)c2ccccc2)CC(C)(C)N1C,4.7%[20.9 µM],/,-7.8%,-12.4%,-2.0%[17.1 µM]
CCNc1ccc(Br)cc(C(=O)/C=C/c2ccc(Cl)cc2Cl)c1=O,?,-100.0*,22.4µM*,?,-3.6%
COc1ccc(-c2cc(-c3n[nH]c(=S)n3-c3ccccc3OC)[nH]n2)cc1,?,47.5,11.2µM*,1.7%,0.6%
CCOC(=O)c1cccc(NC(=O)c2cc(S(=O)(=O)N3CCCCCC3)cn2C)c1,/,/,/,1.1%[46 µM],/
CCOC(=O)NC(=S)Nc1ccc(OC)cc1,5.8%,/,/,6.8%[46 µM],2.8%
COc1ccccc1N1CCN(C(CNS(=O)(=O)c2cc(F)ccc2F)c2cccnc2)CC1 (stereo not given),20µM*,2.8,-10.2%,3.4%,2.3%
O=[N+]([O-])c1ccc(N2CCCC2)nc1N1CCCC1,1.41µM*,/,/,/,/
CCn1c(O)c(N=NC2=NC(=O)CS2)c2ccccc21,11.2µM*,-6.7,-20.5%,7.2%[0.0737 µM],2.9%
Cc1cc(C(=O)NC2CCCCC2)c(C)n1-c1ccc(F)cc1,14.1µM*,?,4.47µM*,-1.3%,-0.2%
NNC(=O)c1sc(-c2ccccc2)cc1N,28.2µM*,/,/,-6.0%[46 µM],-2.4%
O=C(O)Cn1ncc2ccccc2c1=O,1.1%,/,/,/,-1.7%
Cc1cc(-c2n[nH]c(=S)n2/N=C/C=C/c2ccccc2)n[nH]1,-6.3%,59.6,15.8µM*,-7.3%,2.4%
CCOCCCNC(=O)/C(C#N)=C/c1ccc(C(=O)OC)cc1,?,/,/,/,0.6%
COC(=O)c1ccc(NC(=O)CSc2ccccn2)cc1,?,?,11.2µM*,-2.3%,-1.5%
CC(C)CC(c1nnnn1C1CCCCC1)N1CCN(c2ncccn2)CC1 (stereo not given),?,-29.0,-14.3%,?,-1.3%
Cc1cccc(NC(=O)CSc2nc3[nH]ncc3c(=O)n2-c2ccccc2)c1,4.47µM*,13.6,-11.1%,3.5%,-7.4%
COc1ccc(NC(=O)C(=O)NNC(=O)c2cccs2)cc1,4.7%,-93.5*,-10.8%,-11.1%,-0.2%
N#Cc1cc2cc3c(cc2nc1SCC(=O)OC1CCCCC1)OCO3,?,?,?,-1.3%,-4.3%
